From PubChem BioAssay (EPA / NIEHS) come the findings set out here.

The structures appear in SMILES notation. Results filed as inconclusive are left out. The source made the active and inactive calls. How the source made its calls: active means hit-call score of the fitted dose curve at least 0.9, where 1 is the maximum; inconclusive means response in the unintended direction; inactive means score below 0.9.

human Phosphatase and Tensin Homolog (PTEN), PTEN (gene 5728), sequence (P60484 whole entry, looked up): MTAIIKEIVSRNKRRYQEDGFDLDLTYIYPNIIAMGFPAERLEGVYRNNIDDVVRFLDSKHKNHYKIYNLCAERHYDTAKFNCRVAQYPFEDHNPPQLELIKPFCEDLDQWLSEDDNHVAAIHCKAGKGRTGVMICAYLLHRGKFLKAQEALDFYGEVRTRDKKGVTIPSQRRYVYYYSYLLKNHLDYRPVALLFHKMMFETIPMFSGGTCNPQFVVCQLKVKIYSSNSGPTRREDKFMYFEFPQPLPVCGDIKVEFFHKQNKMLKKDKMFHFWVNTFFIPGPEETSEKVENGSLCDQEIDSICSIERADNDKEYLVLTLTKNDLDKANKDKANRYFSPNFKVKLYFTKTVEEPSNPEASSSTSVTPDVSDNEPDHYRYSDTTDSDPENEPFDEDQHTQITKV
human Protein Tyrosine Phosphatase Non-receptor Type 4 (PTPN4), PTPN4 (gene 5775), sequence (P29074 whole entry, looked up): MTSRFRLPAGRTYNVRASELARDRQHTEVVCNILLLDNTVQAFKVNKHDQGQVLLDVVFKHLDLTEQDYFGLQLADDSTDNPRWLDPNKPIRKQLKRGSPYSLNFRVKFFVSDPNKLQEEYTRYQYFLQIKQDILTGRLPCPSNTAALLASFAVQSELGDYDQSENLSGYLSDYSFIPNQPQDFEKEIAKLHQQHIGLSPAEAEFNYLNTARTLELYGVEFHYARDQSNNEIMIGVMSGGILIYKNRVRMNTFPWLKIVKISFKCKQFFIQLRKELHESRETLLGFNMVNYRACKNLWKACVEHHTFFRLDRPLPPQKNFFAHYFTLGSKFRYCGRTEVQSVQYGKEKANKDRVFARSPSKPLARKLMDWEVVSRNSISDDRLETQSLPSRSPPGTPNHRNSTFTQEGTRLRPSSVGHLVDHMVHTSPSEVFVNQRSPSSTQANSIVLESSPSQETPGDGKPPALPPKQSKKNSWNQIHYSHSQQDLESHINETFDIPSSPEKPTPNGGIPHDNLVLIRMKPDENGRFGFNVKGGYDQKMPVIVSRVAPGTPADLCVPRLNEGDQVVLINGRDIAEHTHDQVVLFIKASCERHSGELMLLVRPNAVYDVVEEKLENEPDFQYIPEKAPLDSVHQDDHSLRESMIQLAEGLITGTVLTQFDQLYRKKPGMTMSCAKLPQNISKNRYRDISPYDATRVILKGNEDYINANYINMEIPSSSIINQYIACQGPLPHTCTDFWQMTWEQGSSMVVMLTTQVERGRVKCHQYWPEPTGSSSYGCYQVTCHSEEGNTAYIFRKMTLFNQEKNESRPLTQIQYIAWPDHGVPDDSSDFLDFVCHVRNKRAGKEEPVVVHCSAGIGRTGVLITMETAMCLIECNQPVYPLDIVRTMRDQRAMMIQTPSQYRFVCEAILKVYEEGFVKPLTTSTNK

The first assay addresses human Phosphatase and Tensin Homolog (PTEN), PTEN (gene 5728) (UniProt P60484). Kind of assay: NVS_ENZ_hPTEN: NovaScreen (NVS) Enzymatic Assay for human Phosphatase and Tensin Homolog (PTEN) (AID 2283203). An outline of the steps:
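Cell-free recombinant human PTEN with fluorescent substrate; product separated by electrophoretic mobility shift and read by fluorescence 1 h after dosing. Primary screen in duplicate at 25 uM, actives followed in concentration series versus DMSO.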
For `O=C(O)C(F)(F)C(F)(F)C(F)(F)C(F)(F)C(F)(F)C(F)(F)C(F)(F)C(F)(F)F`, the compound was called inactive.
On the same count and under the same terms, the same measure for `O=S(=O)(O)C(F)(F)C(F)(F)C(F)(F)C(F)(F)C(F)(F)C(F)(F)F`: “inactive”; for `Cc1cccc([N+](=O)[O-])c1`: “inactive”; for `O=C(O)C(F)(F)C(F)(F)C(F)(F)C(F)(F)C(F)(F)F`: “inactive”.

For a further assay, the target named is human Protein Tyrosine Phosphatase Non-receptor Type 2 (PTPN2), PTPN2 (gene 5771) (UniProt P17706). In words: NVS_ENZ_hPTPN2: NovaScreen (NVS) Enzymatic Assay for human Protein Tyrosine Phosphatase Non-receptor Type 2 (PTPN2) (AID 2283207). An outline of the steps: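 Cell-free recombinant enzyme with fluorescent substrate, product separated by electrophoretic mobility shift; read 1 h after dosing. Primary screen single concentration (25 uM) in duplicate; actives followed in concentration series; loss of signal versus DMSO.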
human Protein Tyrosine Phosphatase Non-receptor Type 2 (PTPN2), PTPN2 (gene 5771), sequence (P17706 whole entry, looked up): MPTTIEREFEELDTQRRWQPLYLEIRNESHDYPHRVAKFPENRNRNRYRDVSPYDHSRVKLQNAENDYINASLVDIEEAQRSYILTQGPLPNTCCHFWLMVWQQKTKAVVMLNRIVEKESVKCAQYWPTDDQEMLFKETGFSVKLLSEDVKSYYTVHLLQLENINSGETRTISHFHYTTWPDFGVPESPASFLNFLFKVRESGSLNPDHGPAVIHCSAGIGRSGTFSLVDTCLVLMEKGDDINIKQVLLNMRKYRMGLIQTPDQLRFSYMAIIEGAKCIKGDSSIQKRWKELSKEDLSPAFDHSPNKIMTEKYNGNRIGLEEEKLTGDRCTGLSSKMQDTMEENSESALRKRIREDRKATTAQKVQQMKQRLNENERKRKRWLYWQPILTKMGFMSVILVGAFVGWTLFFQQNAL
For `CC(C)C(=O)OCC(C)(C)C(OC(=O)C(C)C)C(C)C` (stereo unspecified), the call was inactive.
Still for that read-out and setting: the same measure for `Cc1cc(O)ccc1Cl`: “inactive”; for `O=C(O)C(F)(F)C(F)(F)C(F)(F)C(F)(F)C(F)(F)F`: “inactive”.

Another assay addresses human Protein Tyrosine Phosphatase Non-receptor Type 4 (PTPN4), PTPN4 (gene 5775) (UniProt P29074). In words: NVS_ENZ_hPTPN4: NovaScreen (NVS) Enzymatic Assay for human Protein Tyrosine Phosphatase Non-receptor Type 4 (PTPN4) (AID 2283208). An outline of the steps:
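Cell-free assay of PTPN4 expressed in Sf9 cells, using a fluorescent substrate with product separated by mobility shift; read 1.33 h after dosing. Single-point screen at 25 uM, then concentration-response up to 50 uM. Loss of signal relative to DMSO.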
For `CN(C)c1nc(=O)n(C2CCCCC2)c(=O)n1C`, the outcome was inactive.
In the case of `CC(C)C(=O)OCC(C)(C)C(OC(=O)C(C)C)C(C)C` (stereo unspecified), the compound was classed as inactive.
For the compound `O=C(O)C(F)(F)C(F)(F)C(F)(F)C(F)(F)C(F)(F)F`, the outcome was inactive.
As to `CC1=C2C[C@H]3[C@@H](CC=C4C[C@@H](O)CC[C@@]43C)[C@@H]2CC[C@]12O[C@@H]1C[C@H](C)CN[C@H]1[C@H]2C`, the AC50 is 16 µM (active).
